Compound activity: PubChem, National Center for Advancing Translational Sciences (NCATS)
Mm-Cpn inhibitor – M. maripaludis TRiC chaperonin inhibition; purified Mm-Cpn ATPase, ADP Transcreener TR-FRET; Potency, µM (titrated, usually from 76.9 µM), for the others: at the top dose activity, negative = inhibition, most hits filed as inhibitors; 330,000 tested, 0.031% active; note: nearly all actives have a fitted effect of over 80% in size
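Eu-cryptate anti-ADP/ADP-d2 competition gives a ratio inversely related to ADP. Enzyme at 25 nM was pre-exposed to compound for 10 min, then given 10 uM ATP for 30 min, 37°C throughout.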
N370S GC – inhibitors or activators of N370S glucocerebrosidase for Gaucher disease; P04062; N370S GC spleen homogenate, 4MU-glucoside fluorescence; Potency, µM (top dose mostly 59.4 µM), for the others: at the highest dose activity change, negative = inhibition, most hits filed as inhibitors; 330,000 tested, 0.092% active; AID 2101;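 note: 0% = full enzyme activity and -100% = no enzyme basal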
USP2a block – USP2a (human) protease inhibition; 330,000 tested, 0.01% active; Potency, µM (titrated, usually from 38.3 µM), for the others: at the highest dose activity change, negative = inhibition, actives largely listed as inhibitors; USP2 core, Ub-CHOP2 coupled fluorogenic reporter, 485/531;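 note: plate controls were DMSO wells for no effect and full inhibition by NEM control for full effect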
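USP2 core (10nM final) preincubated 30min RT with compound in 20mM Tris-HCl pH 8.0, 2mM CaCl2, 2mM beta-mercaptoethanol, 0.05% CHAPS; 25nM Ub-CHOP2 plus 25nM reporter substrate added, fluorescence (Ex485/Em531) read after 60min.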
Eya2 inh – inhibitors of human Eya2 phosphatase activity | O00167 | recombinant Eya2, OMFP fluorescence dephosphorylation (OMFP is methylfluorescein phosphate) | Potency, µM (highest dose often 76.9 µM), for the others: at the top dose activity, negative = inhibition, hits mostly inhibitors | 330,000 tested, 0.006% active | AID 488837
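Eya2 protein (added as 0.2 uM solution) was preincubated with compound for 10 min at ambient temperature in 50 mM HEPES pH 7.5, 50 mM NaCl, 5 uM MgCl2, 0.05% BSA, 1 mM DTT. OMFP (added at 50 uM) then reacted 10 min; fluorescence read at 485/525 nm.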
* = called active by the depositor; ? = inconclusive; . = no result given; ! = a repeat was not active. Rows were chosen to be rich in hits. Some 0.1% of all compounds tested hit in one or more screens of this group. Calls come from the whole dose curve; as a rule, active = well fitted curve in the direction sought with a large enough effect; inconclusive = small, poorly fitted or top-dose-only effect, or another doubt; inactive = no such curve, though single readings can be large; an effect the other way counts as inactive or inconclusive. Unless noted, % is set by controls: 0 for no effect and ±100 for the full control effect; potency is the fitted concentration of half-maximal effect.

SMILES | Mm-Cpn inhibitor | N370S GC | USP2a block | Eya2 inh
Cc1nc2c(=O)n(C)c(=O)nc-2n(C)n1 | -23% | 29% | -1% | 35µM*
CCOC(=O)C1(CCOc2ccccc2)CCN(Cc2cccc(O)c2)CC1 | -5% | -16% | 5% | 3%
c1nc[n]([Sn]([CH]2CCCCC2)([CH]2CCCCC2)[CH]2CCCCC2)n1 | . | -1% | . | .
O=C1C=CC(=O)C(Cl)=C1 | . | 13% | . | .
CCn1nc(-c2ccccc2)nc2c(=O)n(C)c(=O)nc1-2 | -17% | -5% | 23% | 56µM*
O=c1c2ccccc2[se]n1-c1ccccc1 | -1% | 22µM*! | 3% | 10%
COc1ccc2c(c1)c(CCN1CCOCC1)c(C)n2C(=O)c1cccc(Cl)c1Cl | . | 13µM* | . | ?
CC(=O)[O-].CC(=O)[O-].O.O.O.[Pb+2] | . | 9% | . | .
NC1CCCC[C@@H]1N (some centres undefined) | . | -6% | . | .
CCOC(=O)C1(CCOc2ccccc2)CCN(Cc2cnc(SC)nc2)CC1 | ? | 20µM* | 0% | 2%
